# Test results published in PubChem BioAssay (NCATS).
# Inconclusive results are not listed. A number with no mark means an inactive call. Active and inactive are the calls of the source. Calls follow the shape of the dose curve; as a rule, active = well fitted curve in the direction sought with a large enough effect; inconclusive = small, poorly fitted or top-dose-only effect, or another doubt; inactive = no such curve, though single readings can be large; an effect the other way counts as inactive or inconclusive.
# Experiments:
# [1] = qHTS of pediatric cancer cell lines to identify multiple opportunities for drug repurposing: Primary screen for U-2 OS cells (AID 1347096); also: nearly all actives have a fitted effect of over 50% in size;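 as to activity change, negative = cytotoxic: plate controls were DMSO wells for no effect and bortezomib positive control wells for full effect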
# How it was run: (§1)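 Viability after 48 h compound treatment at 37C, 500-1,000 cells/well, read as ATP luminescence with CellTiter-Glo. Primary screens used 11-point (MIPE, 0.78 nM-46 µM) or 8-point (NPC, 0.59 nM-46 µM) final concentrations; follow-up screens used 11-point dilutions.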
# [2] = qHTS of pediatric cancer cell lines to identify multiple opportunities for drug repurposing: Primary screen for Saos-2 cells (AID 1347097); also: nearly all actives have a fitted effect of over 40% in size; as to activity change, negative = cytotoxic: % is scaled to controls: 0 for no effect and ±100 for the full control effect
# How it was run: (§2)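 Primary screen of approved and investigational compounds on cells in growth media at 37 degrees C, 5% CO2. MIPE set at 11-point and NPC set at 8-point dilutions; viability scored by ATP-based luminescence at 48 hours.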
# [3] = qHTS of pediatric cancer cell lines to identify multiple opportunities for drug repurposing: Primary screen for SK-N-SH cells (AID 1347098); also: nearly all actives have a fitted effect of over 65% in size;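 as to activity change, negative = cytotoxic: DMSO served as neutral control and bortezomib at 2.3 µM as positive control; % is scaled to controls: 0 for no effect and ±100 for the full control effect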
# How it was run: (§3)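 Cells (500-1,000/well) rested 5 h, then received compounds for 48 h; metabolically active cells were measured by CellTiter-Glo luminescence. Final concentrations spanned up to 46 µM (MIPE, 11-point) or 0.59 nM-46 µM (NPC, 8-point) in primary screens, 11-point in follow-ups.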
# [4] = qHTS of pediatric cancer cell lines to identify multiple opportunities for drug repurposing: Primary screen for NB1643 cells (AID 1347099); also: nearly all actives have a fitted effect of over 50% in size;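 as to activity change, negative = cytotoxic: plate controls were DMSO neutral control for no effect and bortezomib positive control for full effect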
# How it was run: as §2
# [5] = qHTS of pediatric cancer cell lines to identify multiple opportunities for drug repurposing: Primary screen for LAN-5 cells (AID 1347100);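 as to activity change, negative = cytotoxic: plate controls were DMSO neutral control for no effect and bortezomib positive control for full effect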
# How it was run: as §1
# [6] = qHTS of pediatric cancer cell lines to identify multiple opportunities for drug repurposing: Primary screen for BT-12 cells (AID 1347101); also: nearly all actives have a fitted effect of over 25% in size;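 as to activity change, negative = cytotoxic: plate controls were DMSO for no effect and bortezomib positive control for full effect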
# How it was run: as §3
# [7] = qHTS of pediatric cancer cell lines to identify multiple opportunities for drug repurposing: Primary screen for Rh18 cells (AID 1347102); also: nearly all actives have a fitted effect of over 65% in size
# How it was run: as §1
# [8] = qHTS of pediatric cancer cell lines to identify multiple opportunities for drug repurposing: Primary screen for OHS-50 cells (AID 1347103); also: nearly all actives have a fitted effect of over 40% in size;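 as to activity change, negative = cytotoxic: plate controls were DMSO neutral control for no effect and bortezomib positive control for full effect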
# How it was run: as §3
# [9] = qHTS of pediatric cancer cell lines to identify multiple opportunities for drug repurposing: Primary screen for RD cells (AID 1347104); also: nearly all actives have a fitted effect of over 55% in size;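 as to activity change, negative = cytotoxic: plate controls were DMSO for no effect and bortezomib for full effect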
# How it was run: as §2
# [10] = qHTS of pediatric cancer cell lines to identify multiple opportunities for drug repurposing: Primary screen for MG 63 (6-TG R) cells (AID 1347105); also: nearly all actives have a fitted effect of over 50% in size
# How it was run: as §2
# [11] = qHTS of pediatric cancer cell lines to identify multiple opportunities for drug repurposing: Primary screen for control Hh wild type fibroblast cells (AID 1347106); also: nearly all actives have a fitted effect of over 55% in size;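 as to activity change, negative = cytotoxic: series mostly up to about 46 µM; % is scaled to controls: 0 for no effect and ±100 for the full control effect; a drop in luminescence marks cytotoxicity and a rise apparent proliferation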
# How it was run: as §1
# [12] = qHTS of pediatric cancer cell lines to identify multiple opportunities for drug repurposing: Primary screen for Rh30 cells (AID 1347107); also: nearly all actives have a fitted effect of over 75% in size
# How it was run: as §1
# [13] = qHTS of pediatric cancer cell lines to identify multiple opportunities for drug repurposing: Primary screen for Rh41 cells (AID 1347108); also: nearly all actives have a fitted effect of over 70% in size;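 as to activity change, negative = cytotoxic: series mostly up to about 46 µM; luminescence drop marks cytotoxic hits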
# How it was run: as §2
# [14] = qHTS of pediatric cancer cell lines to identify multiple opportunities for drug repurposing: Confirmatory screen for NB1643 cells (AID 1347109); also: nearly all actives have a fitted effect of over 45% in size;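 as to activity change, negative = cytotoxic: plate controls were DMSO for no effect and bortezomib for full effect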
# How it was run: as §1
# [15] = qHTS of pediatric cancer cell lines to identify multiple opportunities for drug repurposing: Confirmatory screen for A673 cells (AID 1347110); also: nearly all actives have a fitted effect of over 65% in size
# How it was run: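 Forty-eight-hour viability assay. Follow-up compounds ran at 11-point dilutions; positive control bortezomib at 2.3 uM final, neutral control DMSO.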
# [16] = qHTS of pediatric cancer cell lines to identify multiple opportunities for drug repurposing: Confirmatory screen for BT-12 cells (AID 1347112); also: nearly all actives have a fitted effect of over 55% in size; as to activity change, negative = cytotoxic: % is scaled to controls: 0 for no effect and ±100 for the full control effect
# How it was run: as §1
# [17] = qHTS of pediatric cancer cell lines to identify multiple opportunities for drug repurposing: Confirmatory screen for LAN-5 cells (AID 1347113); also: nearly all actives have a fitted effect of over 65% in size
# How it was run: as §1
# [18] = qHTS of pediatric cancer cell lines to identify multiple opportunities for drug repurposing: Confirmatory screen for DAOY cells (AID 1347114); also: nearly all actives have a fitted effect of over 65% in size
# How it was run: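 Viability measured as metabolically active cells via CellTiter-Glo luminescence following 48 hours of compound exposure, 11-point dilutions in confirmatory testing. 500-1,000 cells/well plated 5 hours before dosing; controls were DMSO and 2.3 µM bortezomib.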
# [19] = qHTS of pediatric cancer cell lines to identify multiple opportunities for drug repurposing: Confirmatory screen for NB-EBc1 cells (AID 1347115); also: nearly all actives have a fitted effect of over 45% in size; as to activity change, negative = cytotoxic: % is scaled to controls: 0 for no effect and ±100 for the full control effect
# How it was run: as §1
# [20] = qHTS of pediatric cancer cell lines to identify multiple opportunities for drug repurposing: Confirmatory screen for SK-N-MC cells (AID 1347111);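 also: cells exposed to compound for 48 h before the readout; nearly all actives have a fitted effect of over 70% in size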;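 as to activity change, negative = cytotoxic: plate controls were DMSO for no effect and bortezomib for full effect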
# How it was run: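 SK-N-MC cells at 500-1,000 cells/well in growth media were pre-incubated 5 h, then exposed to compounds at 11-point dilutions for 48 h at 37 degrees C, 5% CO2. Viability was read as CellTiter-Glo luminescence.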
# Potency is read from the fitted curve at half-maximal effect.
structure (smiles),measurement,setting,value
CC1(C)CCC(c2ccc(Cl)cc2)=C(CN2CCN(c3ccc(C(=O)NS(=O)(=O)c4ccc(N[C@H](CCN5CCOCC5)CSc5ccccc5)c(S(=O)(=O)C(F)(F)F)c4)cc3)CC2)C1,Potency,[1],7.43 µM (active)
same,Potency,[2],4.18 µM (active)
same,Potency,[3],24.1 µM (active)
same,Potency,[4],0.0093 µM (active)
same,Potency,[5],0.0093 µM (active)
same,Potency,[6],15.3 µM (active)
same,Potency,[7],0.0296 µM (active)
same,Potency,[8],5.44 µM (active)
same,Potency,[9],10.5 µM (active)
same,Potency,[10],9.35 µM (active)
same,Potency,[11],inactive
same,Potency,[12],9.35 µM (active)
same,Potency,[13],5.9 µM (active)
same,Potency,[14],inactive
same,Potency,[15],8.27 µM (active)
same,Potency,[16],inactive
same,Potency,[17],inactive
same,Potency,[18],9.27 µM (active)
same,Potency,[19],inactive
O=C(Nc1cc(C(F)(F)F)cc(C(F)(F)F)c1)c1cc(Cl)ccc1O,Potency,[1],4.69 µM (active)
same,Potency,[2],2.64 µM (active)
same,Potency,[3],2.41 µM (active)
same,Potency,[4],0.372 µM (active)
same,Potency,[5],0.332 µM (active)
same,Potency,[6],1.72 µM (active)
same,Potency,[7],4.18 µM (active)
same,Potency,[8],0.432 µM (active)
same,Potency,[9],0.662 µM (active)
same,Potency,[10],0.743 µM (active)
same,Potency,[11],inactive
same,Potency,[13],2.35 µM (active)
same,Potency,[14],1.65 µM (active)
same,Potency,[15],3.29 µM (active)
same,Potency,[20],3.69 µM (active)
same,Potency,[16],3.69 µM (active)
same,Potency,[17],2.61 µM (active)
same,Potency,[19],2.93 µM (active)
O=c1[nH]c(=O)n(C2CCCO2)cc1F (stereo not drawn),Potency,[1],inactive
same,Potency,[2],inactive
same,Potency,[3],inactive
same,Potency,[4],inactive
same,Potency,[5],inactive
same,Potency,[6],inactive
same,Potency,[7],inactive
same,Potency,[8],inactive
same,Potency,[9],inactive
same,Potency,[10],inactive
same,Potency,[11],inactive
same,Potency,[12],inactive
same,Potency,[13],inactive
COCCOc1ccc2c(c1)ncn2-c1ccc2cccc(N3CCC(N)CC3)c2n1,Potency,[1],18.7 µM (active)
same,Potency,[2],18.7 µM (active)
same,Potency,[3],21.5 µM (active)
same,Potency,[4],23.5 µM (active)
same,Potency,[5],9.35 µM (active)
same,Potency,[6],27.3 µM (active)
same,Potency,[7],26.4 µM (active)
same,Potency,[8],19.3 µM (active)
same,Potency,[9],29.6 µM (active)
same,Potency,[10],29.6 µM (active)
same,Potency,[11],inactive
same,Potency,[13],23.5 µM (active)
Nc1ccccc1NC(=O)c1ccc(CNc2nccc(-c3cccnc3)n2)cc1,Potency,[1],4.69 µM (active)
same,Potency,[2],2.35 µM (active)
same,Potency,[3],2.41 µM (active)
same,Potency,[4],0.296 µM (active)
same,Potency,[5],0.743 µM (active)
same,Potency,[6],4.85 µM (active)
same,Potency,[7],2.09 µM (active)
same,Potency,[8],0.968 µM (active)
same,Potency,[9],2.96 µM (active)
same,Potency,[10],3.72 µM (active)
same,Potency,[11],14.8 µM (active)
same,Potency,[12],inactive
same,Potency,[13],1.18 µM (active)
same,Potency,[15],2.61 µM (active)
same,Potency,[20],inactive
same,Potency,[18],2.93 µM (active)
same,Potency,[19],inactive
Cn1cncc1[C@@](N)(c1ccc(Cl)cc1)c1ccc2c(c1)c(-c1cccc(Cl)c1)cc(=O)n2C,Potency,[1],18.7 µM (active)
same,Potency,[2],18.7 µM (active)
same,Potency,[3],8.57 µM (active)
same,Potency,[4],18.7 µM (active)
same,Potency,[5],5.9 µM (active)
same,Potency,[6],21.7 µM (active)
same,Potency,[7],16.6 µM (active)
same,Potency,[8],7.69 µM (active)
same,Potency,[9],16.6 µM (active)
same,Potency,[10],23.5 µM (active)
same,Potency,[12],14.8 µM (active)
same,Potency,[13],14.8 µM (active)
COc1cccc2nc(-c3cccs3)nc(NN3C(=O)C=C(C)C3=O)c12,Potency,[1],1.87 µM (active)
same,Potency,[2],0.743 µM (active)
same,Potency,[3],0.271 µM (active)
same,Potency,[4],0.743 µM (active)
same,Potency,[5],0.0935 µM (active)
same,Potency,[6],2.73 µM (active)
same,Potency,[7],5.26 µM (active)
same,Potency,[8],1.72 µM (active)
same,Potency,[9],5.26 µM (active)
same,Potency,[10],2.96 µM (active)
same,Potency,[11],inactive
same,Potency,[13],2.35 µM (active)
same,Potency,[14],0.657 µM (active)
same,Potency,[15],5.22 µM (active)
same,Potency,[20],0.657 µM (active)
same,Potency,[16],10.4 µM (active)
same,Potency,[17],0.657 µM (active)
same,Potency,[18],5.22 µM (active)
same,Potency,[19],2.08 µM (active)
CCCCCCCCCC(=O)N[C@@H](Cc1c[nH]c2ccccc12)C(=O)N[C@H](CC(N)=O)C(=O)N[C@@H](CC(=O)O)C(=O)N[C@@H]1C(=O)NCC(=O)N[C@@H](CCCN)C(=O)N[C@@H](CC(=O)O)C(=O)N[C@H](C)C(=O)N[C@@H](CC(=O)O)C(=O)NCC(=O)N[C@H](CO)C(=O)N[C@@H]([C@@H](C)CC(=O)O)C(=O)N[C@@H](CC(=O)c2ccccc2N)C(=O)O[C@@H]1C,Potency,[1],inactive
same,Potency,[2],inactive
same,Potency,[3],inactive
same,Potency,[4],inactive
same,Potency,[5],inactive
same,Potency,[6],inactive
same,Potency,[7],inactive
same,Potency,[8],inactive
same,Potency,[9],inactive
same,Potency,[10],inactive
same,Potency,[11],inactive
same,Potency,[12],inactive
same,Potency,[13],inactive
Cc1nc(Nc2n[nH]c3c2CN(C(=O)N[C@H](CN(C)C)c2ccccc2)C3(C)C)c2sccc2n1,Potency,[1],9.35 µM (active)
same,Potency,[2],1.66 µM (active)
same,Potency,[3],17.1 µM (active)
same,Potency,[4],0.935 µM (active)
same,Potency,[5],0.418 µM (active)
same,Potency,[6],2.43 µM (active)
same,Potency,[7],1.32 µM (active)
same,Potency,[8],0.0032 µM (active)
same,Potency,[9],2.96 µM (active)
same,Potency,[10],9.35 µM (active)
same,Potency,[11],14.8 µM (active)
same,Potency,[13],6.62 µM (active)
same,Potency,[15],13.1 µM (active)
same,Potency,[16],13.1 µM (active)
same,Potency,[18],inactive
same,Potency,[19],inactive
COc1ccc(CC2c3cc(OC)c(OC)cc3CC[N+]2(C)CCC(=O)OCCCCCOC(=O)CC[N+]2(C)CCc3cc(OC)c(OC)cc3C2Cc2ccc(OC)c(OC)c2)cc1OC (stereo not drawn),"activity change, negative = cytotoxic",[1],3.34% [at 9.22 µM]
same,"activity change, negative = cytotoxic",[2],4.71% [at 9.22 µM]
same,"activity change, negative = cytotoxic",[3],-0.106% [at 11.4 µM]
same,"activity change, negative = cytotoxic",[4],1.38% [at 9.22 µM]
same,"activity change, negative = cytotoxic",[5],2.36% [at 9.22 µM]
same,"activity change, negative = cytotoxic",[6],7.29% [at 11.5 µM]
same,"activity change, negative = cytotoxic",[7],-3.1% [at 9.22 µM]
same,"activity change, negative = cytotoxic",[8],9.58% [at 11.5 µM]
same,"activity change, negative = cytotoxic",[9],4.63% [at 9.22 µM]
same,"activity change, negative = cytotoxic",[10],0.923% [at 9.22 µM]
same,"activity change, negative = cytotoxic",[11],-1.39% [at 9.22 µM]
same,"activity change, negative = cytotoxic",[12],18.3% [at 9.22 µM]
same,"activity change, negative = cytotoxic",[13],23.2% [at 9.22 µM]
COc1ccc2c(OCc3nnc4ccc(-c5ccccc5)nn34)ccnc2c1,Potency,[1],inactive
same,Potency,[2],inactive
same,Potency,[3],inactive
same,Potency,[4],inactive
same,Potency,[5],inactive
same,Potency,[6],inactive
same,Potency,[7],inactive
same,Potency,[8],inactive
same,Potency,[9],inactive
same,Potency,[10],inactive
same,Potency,[12],inactive
